± gives the standard deviation of the averaged measurements. The full ranking holds about 25,000 sequences; the median of “ln(normalized median fluorescence intensity)” is about 10, and the highest 2% start at about 12. Many of the other results were omitted from the sample, so the highest values are more common in it than they were.
system: PfAP2-G AP2 domain (GST-tagged); test: gcPBM binding intensity (ln(normalized median fluorescence intensity)); higher = stronger DNA binding
Summary of the method: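 GST-tagged P. falciparum DNA-binding domains, expressed in E. coli (about 25 μg on average), were applied for 1 h to an Agilent 4 × 180k array of primer-extended double-stranded 36-bp intergenic genomic probes plus negative controls. The binding buffer was 1× PBS with 1% milk, 0.2 mg/ml BSA, 0.5% salmon testes DNA and 0.03% Triton X-100. Bound protein was detected with Alexa488 anti-GST antibody and scanned at 488 nm. Binding intensity is the highest Masliner-normalised natural-log median intensity across replicate spots of either probe orientation.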

Sequence	gcPBM binding intensity (ln)
TTTTGTTTTGTTTTGTTTTGTTTTGTTTTATTTTAT [GTGCAC_negctrl_site383]	9.86 ± 0.27
ACAATATAGATTAAAAGTACAAATAGTAAATTATAT [XGTACX_site3165]	11.2 ± 0.71
CAAATAAAAATAAGGAGTACAATTAAAAAAGGAAGG [XGTACX_site4366]	11.6 ± 0.91
ATACGAAAAAAAAAAAGTACACAAAAATATCTACAT [XGTACX_site2051]	11.7 ± 1.1
ATAATCTGACAAATGTGTACACATATATATATATAT [XGTACX_site2379]	11.6 ± 0.97
AGGTGAGCTCAGACTACACACACAAAGAAAAAAATA [CACACA_site8439]	10.2 ± 0.28
GACTTTTCATTTATAGTGCAAGTTTTTTTTTTTTTT [GTGCAC_site9698]	10.1 ± 0.23
CCAACATTTTTTAGAAGTACATTTTTATATTTATTA [XGTACX_site5179]	11.3 ± 0.83
TAACATTAAAATAAAAGTACTTAATAATATTAAGTA [XGTACX_site5920]	11.1 ± 0.87
TACAAATTAATATGTACACACAAATATAAATATGTA [CACACA_site7016]	11.5 ± 0.98
TTATATATTAATAGTAGTACTATATTGAATCACCCC [XGTACX_site2868]	11.3 ± 0.85
ATAATATAATAAACGTGTACACAATTAAATTATTAT [XGTACX_site3491]	11.8 ± 0.76
TTTTTATAAAAATGAACACACACATATATATATATA [CACACA_site9160]	10.2 ± 0.49
AAATTATAATATAATACACACATAAAAAAAAAATCA [CACACA_site3634]	9.975 ± 0.049
TTATTTATATTTTTTTGTACACATATTGTATACATA [XGTACX_site1178]	11.5 ± 0.86
ATATAATAGTTATATTGTACATAAATTATACACCTT [XGTACX_site628]	11 ± 0.5
TAACAATAACTTTATACACACATAATATAAATATAT [CACACA_site7635]	9.87 ± 0.014
ATATAAACATGTTTGTGTACGTAATATGAAAAATAA [XGTACX_site8157]	11.7 ± 1
CTATAATAGAAGTGTACACACATATTTATGTCTGTA [CACACA_site7462]	11.7 ± 0.93
ACAAAATGTAGAAAATGTACAAAATTAACAAAAGAA [XGTACX_site5019]	10.7 ± 0.3
CAACAAAAATTATTTACACACAAAAGGCAAGGAAAT [CACACA_site1971]	10.5 ± 0.28
TAATTTATGACACGCGCACACATATATATATAGTAA [CACACA_site4249]	10.6 ± 0.42
AAAAAAATAACAAAGTGTACTTTTATATTTTACATA [XGTACX_site8954]	11.3 ± 0.93
GATAAAGTAAAAATATGTACATATATATTTTAAGTT [XGTACX_site6439]	11.4 ± 0.78
TAAAAAAACATATATTGTACGGAGATAATAATTTTT [XGTACX_site2946]	10.6 ± 0.31

Sequence	gcPBM binding intensity (ln)
TTTGTGTGTACGCGTGTGCACATTTTTTTTTTTTTT	11.7 ± 0.92
TGAATATAACAAATATGTACTTAAAATTGTTATATT [XGTACX_site5679]	11.1 ± 0.76
CATATTCCCCCCCACACACACACACCCATACATACC [CACACA_site2303]	11.7 ± 0.71
ATTTTTTTTGCTAAGTGTACACAAATGTTTATTAAT [XGTACX_site7440]	11.7 ± 0.81
ACAGAAAATAAAATTTGTACATATATAGAATAAAGA [XGTACX_site3014]	10.8 ± 0.39
GACATTAAAATGAAATATACATATATATGTATATAT [TGCATGCA_negctrl_site601]	9.635 ± 0.049
TATATATATATGTGCACACATAATAAAAAAAAAAAT [CACACA_site3831]	10.6 ± 0.69
TACTACACACATTCATGTACTTGATAAATTAATGAT [XGTACX_site6444]	10.9 ± 0.47
TTTTCAAAATGTTGTACACACAAAAAAAAAAAAAAA [CACACA_site1550]	11.5 ± 1
CACATATATACACATACACACACACCCATACACCCA [CACACA_site8505]	10.5 ± 0.39
GGATAAAATGCTACGAGTACATAAGCATTTTTCCCT [XGTACX_site7796]	11.7 ± 1.2
CAACATATGCATATGTGTACATATTTTATTTTCAAC [XGTACX_site2237]	11.7 ± 1.1
ATATAAATAAAAAAAAGTACATAATATATAAAAATA [XGTACX_site3065]	11.5 ± 1
TGCTGTATATTTTTCTGTACACATTTATATATTCCA [XGTACX_site6244]	11.6 ± 0.87
ATGAACATGTGACAATGTACATTTATATCTTAAGAA [XGTACX_site4960]	10.8 ± 0.43
TACATAAACATTTATACACACATTATGTATACATAT [CACACA_site405]	10.04 ± 0.035
AAAAAAAAATTAATATATAAAAGGATATATATATAT [GTGCAC_negctrl_site449]	9.77 ± 0.46
GTATAAAAAAATAAAAGTACAAAAAAAAAAGACTGA [XGTACX_site186]	11.4 ± 0.77
TTATACATAAATTTTGTACACACAAAAAAAAAAAAG [CACACA_site8374]	11.2 ± 0.87
ATATTTATACATAAATGTACTTTTATATATTTAATA [XGTACX_site3020]	11.1 ± 0.8
CTTCCTTAGGAATGTACACACATATAAAATATGTTG [CACACA_site6355]	11.4 ± 0.84
CTTATACATAAATTTTGTACACACAAAAAAAAAAAA [XGTACX_site2665]	11.2 ± 1.1
TCCTCGCGTAATACTTTTCAAATAAAAAAAATAAAA [TGCATGCA_negctrl_site403]	10.5 ± 0.48
TTTTTGTATTCTACCTTAACAATCTTAAAGATTTTT [CACACA_negctrl_site1157]	9.97 ± 0.11
AAAGTAAAAACACATACATGCATATACACATATAAC [TGCATGCA_site341]	9.9 ± 0.12

Sequence	gcPBM binding intensity (ln)
TTATATTTATTTATTTGTACATATTTTTTTTTATAT [XGTACX_site1669]	11.2 ± 0.67
TGCATGCATTATCATAGTACATATAATGTTGTATAA [XGTACX_site2775]	10.7 ± 0.45
ATTAGAGAATCGTAACCCAAATGAACATACTTAAAT [GTGCAC_negctrl_site363]	10.04 ± 0.035
AATAATTATAAAAAATGTACAAAAAAAAAAAAAAAA [XGTACX_site3681]	10.5 ± 0.83
ATATATTTATTTTGTGCACACAACGCAAACCTTTTA [CACACA_site3508]	10.5 ± 0.27
TATATTTATAACAACACACACAGATCATAAAACTGC [CACACA_site7086]	10.2 ± 0.12
GAATACACCACGCACACACACTTGAGAAAAAATAAA [CACACA_site7747]	10.6 ± 0.56
ATATATACCTATATTACACACTTCTTATTCTAAGAA [CACACA_site7421]	9.865 ± 0.092
TATATATAATATAGTGCATGTAAAAAATAAACCATG [TGCATGCA_site932]	10.2 ± 0.16
TAATATAGTATAGTATGTACATATAATTAGAATATT [XGTACX_site4053]	11.3 ± 0.77
ATTTATATATTTATACGTACTTATATATTGTTACAT [XGTACX_site6254]	11.2 ± 0.73
ACGTATAATATGTACACACACATATATACAAAAAAA [CACACA_site917]	11.5 ± 1.1
TACATAAATACATACACACACATATAACCAATGTAG [CACACA_site5243]	10.3 ± 0.11
AATTGTACGTAGGGGTATAAAAGCTTAAAAATGGGG [CACACA_negctrl_site1392]	11.6 ± 0.91
AATAGTTATTCCAGGTGTACATAACATATAATTTAC [XGTACX_site1340]	11.5 ± 0.95
ATGTGTTGGGAAAAGGCATGCACTTTTTTTTTTTTT [TGCATGCA_site707]	10.2 ± 0.11
TATTTTTAAAATATAAGTAAAAAAATAATATAAACT [TGCATGCA_negctrl_site283]	10.1 ± 0.11
TTTATTAAAACAAAATGTACACACATATAATTTAAT [XGTACX_site1637]	11.2 ± 0.68
TTTAAATTTTTATATTGTACTTTATTTATTTATTTA [XGTACX_site869]	11.2 ± 0.85
ATAATAAATTCTACGCGTACAAAACCATGAACATTA [XGTACX_site7505]	11.7 ± 1.1
TCGAACGTATCATGTGTACACACAAATTGTTTTTTT [CACACA_site8623]	11.6 ± 0.86
ATTTTAGAATTTAATACACACAAAAAAAAAAAATTA [CACACA_site3704]	10 ± 0.33
AATTGAAAAAGAAATTGTACATTTTATTTTTATTAT [XGTACX_site1973]	10.9 ± 0.42
TTTATATGTATGAAGTGTACACATATATTGTATTTT [XGTACX_site5731]	11.6 ± 0.82
ACATACATACATACATACATACATACATACATACAT [XGTACX_negctrl_site315]	10.6 ± 0.57

Sequence	gcPBM binding intensity (ln)
TTGTTCTATATATATGCATGCACGTATGTTAAATTA [TGCATGCA_site659]	10.3 ± 0.33
TACAAAAAATTATGGAGTACATATATAATATACAAT [XGTACX_site1004]	11.5 ± 0.88
ATGGTATCTTTTAGAAGTACATCATGATAATAATTT [XGTACX_site5544]	11.7 ± 0.91
TAAAATAATAAACAGAAGAAATCATTCATATAAAAA [XGTACX_negctrl_site502]	9.635 ± 0.035
TATACTTTATATATTTTGTATATATATTTTTTTTAT [TGCATGCA_negctrl_site530]	9.645 ± 0.035
ATATTGTAAGTAAACACACACACATATATATGTATA [CACACA_site8124]	9.955 ± 0.035
AATTTCATTTTTAGAAGTACATTTATATTAAAAATC [XGTACX_site2888]	11.2 ± 0.95
TTTTGTTGTTGTTGTTGTACATAAATAATAAAATAT [XGTACX_site8681]	11.3 ± 0.95
TAAAAATATAAATTTTGTACGTAAAAAATGGTTCTT [XGTACX_site1506]	11.5 ± 0.93
CATAAATACTATATATGTACGTAATTTTTAAAACAT [XGTACX_site7710]	11.6 ± 0.83
TATATATACATACGTACACACAAATATTAAAATATA [CACACA_site1951]	11.5 ± 1.1
TACACAGACGGACACACACACACACTAGAAAAAAAA [CACACA_site4435]	11.7 ± 1.2
TATATTAATAATAAGTGTACATATATATATATTTTT [XGTACX_site288]	11.3 ± 0.81
GATAACAATATGTGTACACATTTATATCTCCACATA [CACACA_site5442]	11.7 ± 0.83
AATGTGTACGCACGCACACACAAAAAAATATATATA [CACACA_site2913]	11.6 ± 1.2
AATAATTTCCAAAAATGTACATATATTTACATATAT [XGTACX_site1790]	10.9 ± 0.52
TATATTGCAAAAAGTACACACATAAATAAATACATA [CACACA_site6589]	11.6 ± 1.1
ATATATTTAATTTATGGTACACATAATTTTTTTAGA [XGTACX_site848]	11.2 ± 0.79
CCAATAATATATAGAAGTACAGAAAAAAAAAAAAAA [XGTACX_site2049]	11.5 ± 1.1
TGTATTATTAATATTTGTACGTAATAATAAAAACAT [XGTACX_site3716]	11.5 ± 1
TAATAAATCAAATGCACACACACAAAAAAAAAAAAA [CACACA_site161]	10 ± 0.49
ACATATAAAATGTATACACACAAATATTACATATAT [CACACA_site1472]	10.1 ± 0.11
TATAATAATACGTATTGTACTATTAGGTTAATTCGT [XGTACX_site264]	11.1 ± 0.66
TAATTGTACGCCAATACACACAGAATTATAATGTAG [CACACA_site6201]	11.5 ± 1

From the supplement of paper PMC11417369
